Screens from PubChem.
An excerpt weighted towards active compounds, which were near 6.3% of everything screened.
Spn DPM-DC inh = S. pneumoniae DPM-DC inhibition; calls only at 10 µM; 65,000 tested, 0.49% active; purified DPM-DC, PK/LDH coupled NADH fluorescence; AID 556;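 active = the 320 compounds with the highest percent inhibition in the single-dose primary screen, excluding strongly autofluorescent ones, cut at about 32% in these data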;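 note: kinetic rate of NADH fluorescence loss reporting ADP formed by the decarboxylase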
MK inhibit = S. pneumoniae mevalonate kinase inhibition; purified MK, PK/LDH-coupled NADH absorbance 340 nm; inhibition, % at 10 µM; 65,000 tested, 0.48% active;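 active = ranked among the strongest by inhibition in the single 10 µM screen, a fixed top-ranked set picked for dose follow-up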
Spn PMK inh = blocks S. pneumoniae phosphomevalonate kinase; AID 539; inhibition, % at 10 µM; purified PMK, PK/LDH-coupled NADH absorbance 340 nm; 65,000 tested, 0.49% active;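 active = top-ranked compounds by inhibition in the single 10 µM screen, taking a fixed number of the strongest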;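 note: 0% = full reaction with DMSO carrier and 100% = background rate without enzyme reaction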
A340 absorber = compounds absorbing at 340 nm; compound absorbance at 340 nm, fold over control; AID 708; 65,000 tested, under 10 active; fold change at 10 µM;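 active = at 10 µM dose, initial 340 nm absorbance at least 2 fold that of control wells; inactive = change under 2 fold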;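 note: initial absorbance extrapolated from kinetic A340 decline of NADH oxidation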
NADH enzymes = inhibition of NAD/NADH coupling enzymes, library profiling; coupled PK/LDH NADH assays, four targets; IC50, µM (highest dose often 10 µM), inactives show at the highest dose inhibition; 65,000 tested, 0.02% active; AID 774;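 active = single-dose screening hits from any of four coupled enzyme assays that gave an IC50 when retested across doses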;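 note: the DPM-DC format reads NADH fluorescence rather than 340 nm absorbance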
Autofluor 339 = intrinsic fluorescence of library compounds, ex339/em460 – biochemical, MLSMR library, data from DPM-DC assay, artefact control, profiling panel; compound autofluorescence, ex339/em460 nm, NADH buffer; hits give high values; 1 = no-compound wells, NADH background; fluorescence fold increase at 10 µM; 65,000 tested, 5.5% active; AID 709;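 active = at 10 µM, mean starting fluorescence two-fold or more over control wells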;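 note: signal is the first read of a kinetic run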
* = called active by the depositor; i = inactive; · = not tested or not shown.

SMILES | Spn DPM-DC inh | MK inhibit | Spn PMK inh | A340 absorber | NADH enzymes | Autofluor 339
O=C1OCc2cccc3cccc1c23 | · | 19 | 15 | 1.1 | 17% | 2.1*
CC1=CC(c2ccccc2)n2nc(NS(=O)(=O)c3ccc(C)cc3)nc2N1 (configuration not stated) | · | 7 | 9 | 1.1 | 8% | 2.2*
CCCn1cnc2c(c1=O)c1nc3ccccc3nc1n2Cc1ccccc1OC | i | 4 | 13 | 1 | 3% | 1.1
O=C(O)CCC(=O)Nc1ccc(-c2nnc(-c3ccco3)o2)cc1 | · | 2 | 4 | 1.1 | 3% | 2.1*
CCOC(=O)C1CCN(Cc2cn[nH]c2-c2ccccc2)CC1 | · | 7 | 12 | 1 | 10% | 3.8*
O=c1oc2c3c4c(cc2c2c1CCC2)OCCN4CCC3 | · | 4 | 10 | 1.1 | 7% | 2.2*
Cc1c(CCC(=O)O)c(=O)oc2cc3occ(-c4ccc(F)cc4)c3cc12 | i | 11 | 8 | 1.1 | 9% | 1.6
CCOC(=O)Nc1cc(=O)c2ccccc2o1 | i | 2 | 0 | 1 | 3% | 1.6
CC(C)C1Oc2ccccc2N(CC(=O)NCCCN2C(C)CCCC2C)C1=O (configuration not stated) | i | 47* | 8 | 1.1 | 18% | 1.2
COCCCn1c(=N)c(C(=O)NCC2CCCO2)cc2c(=O)n3ccccc3nc21 (configuration not stated) | · | 4 | 13 | 1 | 9% | 4.9*
O=C1CN(c2nc3ccccc3n3cnnc23)CC(=O)N1CCc1ccccc1 | i | 7 | 17 | 0.99 | 5% | 1
O=C1c2ccccc2C(O)N1Cc1ccco1 (configuration not stated) | i | 8 | 10 | 1 | 6% | 1.1
O=C(CCCN1C(=O)c2ccccc2C1=O)N1CCN(c2ccccn2)CC1 | i | 16 | 7 | 1.1 | 9% | 1.1
COc1ccc(C(=O)c2coc3ccc(O)c(CN4CCOCC4)c23)cc1 | i | 6 | 1 | 1 | 2% | 1
CCOC(=O)c1cc2sc(C)cc2n1CC(=O)N1CCN(C(=O)c2ccco2)CC1 | i | 42* | 17 | 1 | 20% | 1.1
O=C(NC1CCCCC1)N1CCN(CCc2ccccc2)CC1 | i | 3 | 0 | 1.1 | 1% | 1.1
COc1ccc(C(=O)Nn2cc3c(c2-c2ccccc2)c(=O)n(C)c(=O)n3C)cc1 | i | 2 | 3 | 1.1 | 2% | 1.4
COC(=O)c1nc(-c2ccccc2)oc1N(C)C | · | 5 | 4 | 1.1 | 5% | 3.8*
CCCn1nnc(NC(=O)c2ccco2)n1 | i | 9 | 6 | 1.1 | 9% | 1.1
CCN1CCc2c(C#N)c(N3CCCCC3)nc(N3CCOCC3)c2C1 | · | 11 | 1 | 1.1 | 6% | 2.3*
C#C[C@]1(O)CC[C@H]2[C@@H]3CCc4cc(O)ccc4[C@H]3CC[C@@]21C | i | 4 | 0 | 1 | 1% | 1.1
CN1CCN(Cc2cc(=O)oc3cc4c(cc23)CCC4)CC1 | i | 17 | 11 | 0.99 | 12% | 1.1
O=C(Nc1ccc(F)cc1)N(CCCN1CCOCC1)Cc1cc2cc3c(cc2[nH]c1=O)OCCO3 | · | 8 | 17 | 1.1 | 13% | 3.2*
CCOC(=O)N1CCN(Cc2nc(N)nc(Nc3ccc(Oc4ccccc4)cc3)n2)CC1 | i | 4 | 6 | 1 | 5% | 1
COc1ccc(CN2CCCC2C(=O)Nc2ccc(OC)c(OC)c2)cc1OC (configuration not stated) | i | 1 | 0 | 1.1 | 1% | 1
SMILES | Spn DPM-DC inh | MK inhibit | Spn PMK inh | A340 absorber | NADH enzymes | Autofluor 339
CC(C)C(OC(=O)c1cccs1)C(=O)NCc1cccs1 (configuration not stated) | i | 7 | 7 | 1 | 5% | 0.97
COc1ccc(C2NC(=O)NC3=C2CCc2ccccc23)cc1 (configuration not stated) | · | 8 | 14 | 1.1 | 11% | 3.8*
OC1CCCN(Cc2ccc3c(c2)Cc2ccccc2-3)C1 (configuration not stated) | i | 9 | 33* | 1 | 14% | 1.1
CC1(C(=O)NC2CCCCCCC2)CCC(=O)N1Cc1ccco1 (configuration not stated) | i | 2 | 31* | 1 | 11% | 1
COc1cc(CN2CC(C)OC(C)C2)cc(OC)c1 (configuration not stated) | i | 45* | 0 | 1 | 15% | 1.1
Cc1nn2c3c(cnc2c1-c1ccccc1)C(=O)CCC3 | i | 7 | 3 | 1.1 | 3% | 1.1
Clc1ccc(-n2nnnc2SCc2c(-c3ccccc3)nc3sccn23)cc1 | i | 0 | 3 | 1 | 1% | 1.1
COC(=O)C1CCC(C)(C(=O)Nc2ccccc2)C1(C)C (configuration not stated) | i | 0 | 5 | 1 | 2% | 1.1
